From paper PMC4336329 (PLoS ONE, 2015)
About 14,000 (4.5%) of roughly 310,000 compounds showed an effect of 50% or more. Effects have a minus sign here. Only a selection was taken, and strong results are over-represented in it overall.

Target: human ether-à-go-go-related gene (hERG) potassium channel (human, UniProt Q12809)
Assay: primary screen, population patch clamp on CHO cells stably expressing hERG; higher = less effect of the substance
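Also: peak tail current of the secondary pulse compared with the same well before compound.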

Sequence of human ether-à-go-go-related gene (hERG) potassium channel (Q12809 whole entry, looked up): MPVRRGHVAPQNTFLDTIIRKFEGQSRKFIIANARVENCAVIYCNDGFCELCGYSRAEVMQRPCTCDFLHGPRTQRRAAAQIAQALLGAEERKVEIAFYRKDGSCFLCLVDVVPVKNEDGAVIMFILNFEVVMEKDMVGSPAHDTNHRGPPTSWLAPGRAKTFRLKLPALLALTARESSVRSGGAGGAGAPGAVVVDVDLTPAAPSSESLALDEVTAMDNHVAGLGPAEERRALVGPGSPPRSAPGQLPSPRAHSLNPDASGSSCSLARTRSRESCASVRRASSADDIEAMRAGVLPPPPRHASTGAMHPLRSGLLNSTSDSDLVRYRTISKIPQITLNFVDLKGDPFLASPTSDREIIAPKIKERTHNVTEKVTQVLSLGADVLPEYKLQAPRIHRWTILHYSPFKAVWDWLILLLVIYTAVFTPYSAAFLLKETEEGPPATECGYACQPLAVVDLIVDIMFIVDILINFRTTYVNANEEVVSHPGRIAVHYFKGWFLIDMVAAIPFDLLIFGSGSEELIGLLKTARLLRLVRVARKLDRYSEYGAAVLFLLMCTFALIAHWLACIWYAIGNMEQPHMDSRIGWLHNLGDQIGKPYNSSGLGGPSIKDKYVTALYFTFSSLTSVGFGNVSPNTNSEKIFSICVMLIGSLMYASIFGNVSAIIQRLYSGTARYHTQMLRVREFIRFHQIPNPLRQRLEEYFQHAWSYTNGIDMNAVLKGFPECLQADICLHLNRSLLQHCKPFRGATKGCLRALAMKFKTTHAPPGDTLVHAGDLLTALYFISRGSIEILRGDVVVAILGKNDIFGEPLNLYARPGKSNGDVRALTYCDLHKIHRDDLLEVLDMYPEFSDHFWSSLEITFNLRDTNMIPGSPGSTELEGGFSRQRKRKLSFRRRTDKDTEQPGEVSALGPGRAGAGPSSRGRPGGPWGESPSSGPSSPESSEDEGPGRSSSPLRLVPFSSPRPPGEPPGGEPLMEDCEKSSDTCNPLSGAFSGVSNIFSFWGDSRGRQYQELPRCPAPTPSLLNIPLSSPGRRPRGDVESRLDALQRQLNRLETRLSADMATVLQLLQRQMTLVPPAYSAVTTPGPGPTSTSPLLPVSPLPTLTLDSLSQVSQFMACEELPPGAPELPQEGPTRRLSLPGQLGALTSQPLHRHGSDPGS

Compound | hERG current change (%, negative = inhibition) at 10uM
Cc1cc(Cl)c(S(=O)(=O)N/N=C/c2ccc3c(c2)OCO3)c(Cl)c1 | 2.77%
Cc1cc(C)cc(C(=O)N(CCc2ccccc2)C2CC3CCC(C2)N3C)c1.Cl (stereo not shown) | -56.5%
O=C(NCCNc1ccc2ccccc2c1)c1cccn2c(=O)c3sccc3nc12 | -6.94%
CCCCCCCNC(=O)COc1ccc2c(c1)C(=O)CC(C)(C)O2 | -14.4%
O=C(N/N=C/c1cc([N+](=O)[O-])ccc1O)c1cc(-c2ccccc2)nc2ccccc12 | 12.3%
CCOC(=O)c1cnc2c(cnn2C)c1NCCCN(C)C | -51.7%
O=C(NC(=S)Nc1ccc(-c2ccc(CO)o2)cc1)c1cccs1 | 21%
Cc1ccn2c(NC3CCCC3)c(-c3ccncc3)nc2c1 | -10.2%
CC(C)N(CCNS(=O)(=O)c1ccc(Cl)cc1)C(C)C.Cl | -28.1%
Cn1c(C(=O)NCc2ccccn2)cc2c(=O)n3ccccc3nc21 | -1.42%
COc1ccc(NC(=S)N(CCCN2CCN(C)CC2)Cc2cccs2)cc1 | -53.4%
Cc1cccc(OCC(=O)NCCCNC(=O)c2ccc(C)nc2)c1 | 17.9%
CNC(=O)CSc1nccn1Cc1ccc(Cl)cc1 | -64.9%
COc1cc(/C=N/NC(=O)CNC(=O)c2ccc3c(c2)OCCO3)ccc1O | 1.98%
CN(CC(=O)NCCc1ccccn1)S(=O)(=O)c1ccc(Cl)cc1 | -17%
CCOC(=O)c1sc(NC(=O)CSc2nc(C)cc(C)c2C#N)c(C#N)c1C | 8.19%
C=CCn1c(SCC(=O)N(CC)C2CCS(=O)(=O)C2)nc2ccccc2c1=O (stereo not shown) | -79.2%
Cc1c(CN(C)C)c2c(n1C)C(=O)c1ccc(Br)cc1-2.Cl | -37.3%
Fc1cccc(NCc2ccoc2)c1 | -7.89%
O=C(NCS(=O)(=O)c1ccccc1)c1ccccc1 | -0.415%
CCc1ccc(-c2cn(-c3nc(C)cc(C)n3)c(=N)o2)cc1 | -71.8%
Cc1nn(Cc2ccc(Cl)cc2)c(C)c1NC(=O)c1cc(-c2ccc3c(c2)OCO3)on1 | -3.11%
O=C(NCc1cccc(OC(F)(F)F)c1)C1CCC(=O)N(Cc2cccc(F)c2)C1 (stereo not shown) | -50.1%

Compound | hERG current change (%, negative = inhibition) at 10uM
Cn1c(=O)cc(SCC(=O)NCc2ccc(F)cc2)c2ccccc21 | -17.4%
Cc1cc(C)c2sc(N(CCCN(C)C)C(=O)c3ccc(S(=O)(=O)N(C)C4CCCCC4)cc3)nc2c1.Cl | -81.4%
N#C/C(=C/c1ccc(N2CCOCC2)c([N+](=O)[O-])c1)C(N)=O | -39.8%
O=C1CCC(C(=O)Nc2ccc(Cl)cc2)N1 (stereo not shown) | 28%
O=C1c2cccc3cccc(c23)C(=O)N1CCCN1CCN(c2ccc(F)cc2)CC1 | -69.2%
CCOC(=O)C1(CCOc2ccccc2)CCN(C(=O)CCSC)CC1 | -42%
Cc1ccc(CN2CCC(n3nccc3NC(=O)CCOc3ccccc3)CC2)cc1C | -48.2%
CCOCCCN(C)C1CCN(C(=O)c2oc3ccccc3c2NC(=O)c2cccc([N+](=O)[O-])c2)CC1 | -79.7%
CCn1ncc(/C=C/C(=O)c2ccccc2)c1C | 5.83%
O=C(COc1ccc(Br)cc1F)NC1CCN(Cc2ccccc2)CC1 | -74%
O=c1[nH]c2ccccc2nc1CCc1ccccc1 | 35.5%
COc1ccc(NC(=O)NCCN2CCCCC2)cc1 | -10.1%
CC(C)(C)c1ccc(OCCCNCc2ccccc2)cc1.O=C(O)C(=O)O | -19.5%
CCC(C)NC(=O)Cn1nc(C(F)(F)F)c2c1CCC2 (stereo not shown) | 1.83%
O=C(Nc1ccccc1F)C(=O)c1cn(CC(=O)N2CCCCC2)c2ccccc12 | 13.8%
COc1ccccc1/C=N/Nc1cc(C)nc2ccc(C)cc12 | 7.89%
O=C(CSc1nc2ccccc2n1CC(=O)NCc1ccccc1)NCc1ccco1 | -20.2%
O=C(c1ccc(F)c(F)c1)N1CCCc2ccccc21 | 0.0993%
Cc1cc(C)cc(-n2c(SCC(=O)NCc3ccc4c(c3)OCO4)nc3ccccc3c2=O)c1 | 15.9%
O=C1/C(=C/c2cccs2)SC(=S)N1N1CCOCC1 | 5.26%
CCn1c(SCC(=O)c2cccs2)nnc1-c1ccco1 | -2.68%
CCc1ccc(-c2cc3c(=O)n(CC(=O)NCCCN4CCN(CC)CC4)nc(C)n3n2)cc1 | -30%
CS/C(=N\NC(N)=O)c1ccccc1 | -8.24%

Compound | hERG current change (%, negative = inhibition) at 10uM
CCc1nc(SCC(=O)Nc2cccc3ccccc23)[nH]c(=O)c1C | 8.16%
O=C(NCc1ccccc1)c1ccc(N2CCC3(CC2)CC(c2ccc(Cl)cc2)=NO3)c([N+](=O)[O-])c1 | 11.6%
COc1ccc(Cl)cc1C(=O)OCC(=O)Nc1cccnc1Cl | 15.8%
Cl.O=C(COc1ccc(Cl)cc1)NC1CN2CCC1CC2 (stereo not shown) | -35.1%
CN1C(C(=O)NCc2cccc(Br)c2)CC2Cn3c(nc4cc(Cl)c(Cl)cc43)C21 (stereo not shown) | -75.8%
Cc1cc(=O)oc2cc(OCC(=O)Nc3ccccc3C(=O)O)ccc12 | 11.6%
CCC(C)(C)n1nnnc1C(c1ccc(OC)c(OC)c1)N1CCN(c2ccc(F)cc2)CC1.Cl (stereo not shown) | -72.9%
O=C(CN1CCCC1)Nc1ccc(OCc2ccccc2)cc1 | -54.1%
CN1C(=O)N(C)C(=O)C(CCc2ccccn2)(CCc2ccccn2)C1=O | 3.54%
Cc1ccccc1C1CC(c2ccc(Br)cc2)Nc2nc(N)nn21 (stereo not shown) | -52.3%
NC(=O)c1ccc(NC(=O)CSc2nnc(C3CCCCC3)n2N)cc1 | 18%
O=C(CNS(=O)(=O)c1ccccc1)N1CCN(Cc2ccccc2)CC1 | 5.89%
O=C(NC1CCCN(Cc2ccc(Cl)cc2)C1)c1ccnc(Cl)c1 (stereo not shown) | -38.6%
Cc1c(CN2CCN(CC(C)C)C(CCO)C2)[nH]c2ccc(Cl)cc12 (stereo not shown) | -34.4%
Cl.NC(=NC1CCCCC1)c1ccc(Cl)cc1 | -39.2%
COc1ccccc1C(=O)Nc1ccnn1C1CCN(Cc2cn(C)c3ccccc23)CC1 | -83.6%
Cc1cc(OCC(=O)NCc2ccncc2)c2c(C)c(C)c(=O)oc2c1 | -40.6%
CC(=O)c1sc2nc(-c3ccco3)ccc2c1N | 0.505%
CCC1CCc2c(sc(NC(=O)C3c4ccccc4Oc4ccccc43)c2C(N)=O)C1 (stereo not shown) | 2.02%
Cn1c(=O)[nH]c(=O)c2c1nc(Br)n2CC(O)COc1ccc(Cl)cc1 (stereo not shown) | -63.6%
CC(=O)Nc1ccc(CN2CCC(n3nccc3NC(=O)CCc3ccccc3)CC2)cc1 | -5.87%
CS(=O)(=O)N(Cc1ccc(C(=O)NN=C2CCCC2)cc1)c1ccccc1 | 8.63%
COc1cc(NS(=O)(=O)c2ccc(NC(=S)NC(=O)c3ccco3)cc2)ncn1 | 20.4%

Compound | hERG current change (%, negative = inhibition) at 10uM
OCCN(Cc1ccccc1)Cc1ccc(C(F)(F)F)cc1 | -3.33%
CN(CCO)S(=O)(=O)c1ccc2c(c1)C(=NN)c1cc(S(=O)(=O)N(C)CCO)ccc1-2 | 9.76%
CN(C)c1ccc(/C=C/c2cccc[n+]2[O-])cc1 | 19.7%
COCCNS(=O)(=O)c1ccc(Cl)c(C(=O)NC2CCN(Cc3ccccc3)CC2)c1 | -1.21%
COc1cccc(N2CCN(C(=S)Nc3ccccc3)CC2)c1 | 19%
N/C(=N\OC(=O)Cc1ccc([N+](=O)[O-])cc1)c1ccc([N+](=O)[O-])cc1 | -24.4%
O=C(N/N=C1\CCCc2ccccc21)c1ccc([N+](=O)[O-])cc1Cl | -3.01%
O=C(CN(CCc1ccccc1)C(=O)Cn1nnc(-c2cccs2)n1)NCc1ccco1 | -38.7%
CCC1(c2ccc(C)cc2)NC(=O)N(CC(=O)Nc2cccc(S(=O)(=O)N3CCCC3)c2)C1=O (stereo not shown) | 0.0785%
Cn1c(CCN2CCCCC2)nc2cc(NC(=O)NC3CCCCC3)ccc21 | 0.766%
O=C1N/C(=N/c2ccccn2)SC1Cc1ccccc1 (stereo not shown) | -13.7%
CN1CCN(C(=O)C23CCC(C)(c4nc5ccccc5nc42)C3(C)C)CC1 (stereo not shown) | -53.3%
CCN1CCc2nc(N)oc2CC1.Cl | 1.67%
CNC(=S)NC1CC2CCCC(C1)N2Cc1ccc(C)cc1 (stereo not shown) | -38.9%
CCc1ccc(OCC(=O)N2CCN=C2c2ccccc2)cc1 | -5.36%
O=C1C2=C(CCCC2)C(=O)N1CNc1ccccc1 | 16.3%
COc1cccc(C2c3[nH]c4ccccc4c3CCN2Cc2cccn2-c2ncccn2)c1 (stereo not shown) | -76.1%
O=C(Nc1cc([N+](=O)[O-])ccc1C(=O)NCCN1CCOCC1)c1ccccc1 | -44.9%
O=C(c1cc(F)ccc1F)C1CCCN(Cc2cc(Cl)ccc2O)C1 (stereo not shown) | 0.916%
Cc1cc(-c2nn(-c3ccccc3F)cc2CN(C)CC(O)CO)c(C)s1 (stereo not shown) | -22.3%
COc1ccc(CCNC(=O)c2cnccn2)cc1 | 10.8%
COc1ccc(C(=O)NCC(=O)OCC(=O)Nc2ncc(Cl)cc2Cl)cc1[N+](=O)[O-] | -37.3%
